Only some compounds are listed: those with a hit (about 4.1% of all), similar ones and a draw of the others.
ALR inh = human ALR oxidase inhibition via reduced H2O2 | inhibition, % (concentration not given with the values) | hit rate 3.8% among 290,000 | purified ALR, DTT oxidation, H2O2 HRP-luminol luminescence | P55789;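 active means mean replicate inhibition above about 79%, with every replicate also reaching it, limit read from the data; inconclusive means only one of the two criteria met; inactive means mean below limit and not every replicate reaching it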
PglD DTNB = PglD (C. jejuni) enzyme inhibition | inhibition, % at 12.5 µM | purified PglD enzyme, DTNB colorimetric CoA detection | hit rate 0.098% among 360,000; in the data active means inhibition above about 16%, passing the limit was not always enough; inconclusive means no clear call, values can overlap the other calls
CASP6 VEID inh = blocks human caspase-6 cleavage activity; P55212; purified caspase-6, Z-VEID-R110 cleavage fluorescence; inhibition, % at 12.5 µM; hit rate 0.53% among 350,000;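 active means mean inhibition across replicates at least about 35%, with every replicate also reaching that limit, limit read from the data; inconclusive means only one of the two criteria met; inactive means neither criterion met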;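 further: 0% = median of neutral control wells and 100% = no fluorescence left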
Env fusion inh = inhibitors of HIV Env-mediated cell fusion. HeLa-JRFL Env/CEM21 cell fusion, luciferase. inhibition, % at 12.3 µM. hit rate 1.1% among 360,000;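 active means mean replicate inhibition score of at least 50 and every replicate individually at or above 50; inconclusive means only one of the two criteria met; inactive means mean below 50 and not all replicates reaching 50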;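 further: 0% = plate neutral controls and 100% = maraviroc near 300 nM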
F508del corr = correctors of CFTR F508del function in bronchial epithelial cells. activity (quench increase), % at 7.58 µM. CFBE cells, YFP halide quenching; stimulated with forskolin plus potentiator P3; % fluorescence drop versus neutral controls. hit rate 0.36% among 350,000;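 active means mean added fluorescence quench of at least 8% versus neutral control, with both replicates also reaching 8%; inconclusive means only one of the mean or replicate conditions met; inactive means mean below 8% and not both replicates reaching 8%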;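 further: cells transiently co-express mutant CFTR-F508del with the halide-sensitive YFP; corrector assay measuring rescue of mutant channel to the surface after 24 h compound exposure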
NSD2 inh = blocks human histone methyltransferase NSD2; NSD2 peptide methylation, AlphaScreen, 120 min; inhibition, % at 12.5 µM; hit rate 0.54% among 310,000; AID 743445; in the data active means inhibition above about 50%
Active calls of the source: *; ? = inconclusive; nt = no result shown; [ ] = another dose, or the depositor's remark.

SMILES	ALR inh	PglD DTNB	CASP6 VEID inh	Env fusion inh	F508del corr	NSD2 inh
CCOC(=O)N1CCN(C(=O)c2oc3ccc(S(=O)(=O)N4CC(C)CC(C)C4)cc3c2C)CC1 (stereo unspecified)	nt	-3	nt	62*	nt	0
N#Cc1cc(N)ccc1Sc1ccc(Cl)cc1	21	-6	nt	nt	nt	-2
Cc1ccc(Nc2c([N+](=O)[O-])c(=O)oc3ccccc23)cc1	-3	nt	1	-39	5	3
Cc1noc(C)c1NC(=O)N(C)C[C@H]1OCCCC[C@@H](C)Oc2ccc(NS(=O)(=O)c3ccccc3)cc2C(=O)N([C@@H](C)CO)C[C@@H]1C	nt	-3	2	5[16.7 µM]	-2	nt
CCn1c(CN2CCN(c3ccc(Cl)cc3)CC2)nc2ccccc21	96*	-7	nt	28	nt	4
Cc1noc(C)c1S(=O)(=O)N(C)C[C@@H]1OCCCC[C@@H](C)Oc2ccc(NC(=O)Nc3cccc4ccccc34)cc2C(=O)N([C@H](C)CO)C[C@H]1C	nt	1	-1	14[16.7 µM]	0	nt
CNC(=O)C[C@H]1CC[C@@H]2[C@H](COc3ccc(NC(=O)NCc4ccccc4)cc3C(=O)N2C)O1	nt	-1	nt	-12[16.7 µM]	2	nt
C[C@@H]1CN([C@@H](C)CO)C(=O)c2cc(-c3ccccc3)cnc2O[C@@H]1CN(C)C(=O)NC1CCCC1	nt	0	-3	20[16.7 µM]	-1	nt
CN1c2ccccc2N(C)C1c1ccc2c(c1)OCO2	-11	1	nt	63*	nt	0
CC(C)(C)c1cc(-c2n[nH]c(=S)n2-c2ccccc2F)n[nH]1	91*	-1	2	-18	0	0
CCCC(=O)N1CC2(CCN(C(=O)C3CCC3)CC2)c2c(n(C)c3cc(OC)ccc23)[C@@H]1CO	nt	nt	nt	nt	0	nt
O=S(=O)(Nc1nccs1)c1ccc(NCc2cc(Br)cc(Br)c2O)cc1	2	-7	-2	-38	2	19
Nc1ccc(N2CCN(C(=O)c3ccco3)CC2)cc1	99*	-2	nt	27	nt	3
Cc1nc2ccc(NC(=O)CCC3CCCC3)cc2s1	18	-6	81*	-3	0	-2
Cc1noc(C)c1COc1ccc(C(=O)NNC(=O)c2ccccc2)cc1	-1	nt	1	-13	9.6*	0
CCOC(=O)C1CCN(C(=O)CN(c2ccc(OC)cc2)S(=O)(=O)c2c(C)noc2C)CC1	89*	-3	1	18	-1	nt
COc1ccccc1-c1coc2cc(O)cc(O)c2c1=O	16	-1	nt	nt	nt	0
CC(C)(C)NC(=O)NC(=O)CSc1n[nH]c(-c2ccccc2Br)n1	96*	nt	5	10	-2	1
Cc1cc(C(=O)Nc2cccc(C(=O)O)c2)c(C)o1	9	3	nt	2	nt	0
COC(=O)C1=C(C)N(Cc2ccc(Cl)cc2)C(=S)NC1c1ccc(Cl)cc1 (stereo unspecified)	nt	nt	-5	61*	5	nt
CC1(C)CC(=O)C=C(c2cccc(Cl)c2O)C1	96*	2	3	15	1	nt
Cc1cccc(NC(=O)CN2CCN(C(=O)CN3C(=O)NC4(CC(C)CC(C)(C)C4)C3=O)CC2)c1C (stereo unspecified)	nt	-3	1	nt	8.8*	2
CSc1ncc(Cl)c(C(=O)C(C#N)c2nc3c(C)cc(C)cc3c(=O)[nH]2)n1 (stereo unspecified)	86*	-1	8	nt	1	13
O=C(/C=C/c1ccco1)c1ccccc1O	-3	nt	13	-9	2	-2
CCOC(=O)c1c(/N=C/c2cccc([N+](=O)[O-])c2O)sc(C)c1C	86*	-6	2	-17	nt	6
SMILES	ALR inh	PglD DTNB	CASP6 VEID inh	Env fusion inh	F508del corr	NSD2 inh
O=C(CSC1=NC(=O)C(c2ccccc2)C(=O)N1)Nc1ccccc1[N+](=O)[O-] (stereo unspecified)	95*	2	21	-21	3	-2
CCc1ccccc1OCC(=O)OCC(=O)N1CC(=O)Nc2ccccc21	-1	nt	60*	1	-1	2
C[C@]12CC[C@@H]3c4ccc(OS(=O)(=O)O)cc4CC[C@H]3[C@@H]1CCC2=O	-10	-2	-7	-4	-6	nt
CCN(CC)c1ccc(/C=N/NC(=O)CNC(=O)c2ccccn2)cc1	95*	nt	-7	2	-2	5
CN1CCc2nc(SCC(=O)Nc3ccc(F)cc3)c(C#N)cc2C1	99*	nt	nt	nt	nt	nt
CC(=O)/C=C1/SC(CC(=O)O)C(=O)N1c1ccccc1 (stereo unspecified)	6	8	nt	25	nt	115*
COc1cc(C=NNC(=O)c2ccccc2NS(=O)(=O)c2cccs2)cc(OC)c1O	99*	-3	3	-2	3	3
CO[C@H]1CN(C)C(=O)c2cc(NC(=O)c3cccc(Oc4ccccc4)c3)ccc2OC[C@@H](C)NC[C@@H]1C	nt	nt	nt	nt	-3	nt
Cc1ccccc1C(=O)Nc1ccc(C(=O)N/N=C/c2ccc(O)cc2)cc1	95*	-3	6	14	-2	8
CSc1cccc(NC(=O)C2CCCN2S(=O)(=O)c2ccc(Br)s2)c1 (stereo unspecified)	-5	2	nt	60*	nt	-7
Cc1ccc2[nH]c3c(N4CCN(Cc5ccc6c(c5)OCO6)CC4)ncnc3c2c1	nt	nt	nt	40	nt	nt
Cc1ccc(C(=O)Nc2nccs2)cc1	0	-4	0	-17	0	-1
Cc1c(CCC(=O)NCCC(=O)O)c(=O)oc2c(C)c3oc4c(c3cc12)CCCC4	98*	6	0	10	-1	1
CC[C@H](C)/C=C(C)/C=C/c1cc2c(cn1)C(=O)[C@@](C)(OC(C)=O)C(O)=C2Cl	nt	2	51*	nt	1	nt
C[C@@H]1CN([C@H](C)CO)C(=O)c2cc(NS(=O)(=O)c3cccs3)ccc2O[C@H]1CN(C)S(C)(=O)=O	nt	-3	-2	nt	0	nt
O=C(CCn1cccn1)N1CCCC(N2CCN(c3cccc(Cl)c3)CC2)C1 (stereo unspecified)	93*	0	-2	-21	2	1
CN1c2ccc(C#Cc3cccnc3)cc2[C@H]2[C@H](CCN2C(=O)c2cccnc2)[C@@H]1CO	nt	0	-3	nt	1	nt
COc1cc(/C=C/C(=O)OCC(=O)NC2CCCCCCC2)ccc1O	nt	5	-2	-6	1	20
Cc1ccc(C2=NN=C(NC(=O)CSc3nncn3C)SC2)cc1	99*	-4	nt	-41	-1	9
O=C(CCN1CCc2ccccc2C(c2ccccc2)C1)c1ccc2c(c1)OCCO2 (stereo unspecified)	97*	nt	nt	nt	nt	-2
